Laboratory results published in ChEMBL document CHEMBL4513216, “Probing the Open Global Health Chemical Diversity Library for Multistage-Active Starting Points for Next-Generation Antimalarials” (ACS Infect Dis, 2020).
Among all 65,000 compounds or so, about 2,100 (3.2%) showed an effect of 50% or more. The median lay at about -52%. The sample holds strong results, similar compounds and a random draw of the others, so the mix is not that of the screen.

system: Plasmodium falciparum; test: Screen against P. falciparum Asexual Blood Stage (ABS), at 5uM; type: functional, Dd2; settings: tested at 5 uM

SMILES | INHIBITION [%]
CO[C@H]1CCN(C2CCOCC2)C[C@@H]1Cc1ccccc1 | 78.7
COCC1CC2(CCN(Cc3ccoc3)CC2)CN1C(C)C (stereo unspecified) | 71.6
COc1ccc(CNC(C)Cn2cccn2)cc1OC (stereo unspecified) | -66.8
CCOCCN(C)C(=O)Nc1cccc2c1CCN(CC)C2 | -88.7
O=C1NC2(CCCCC2)c2nnnn2-c2ccc(Br)cc21 | -67.2
c1cnc(N2CCCC3(COCCN(CC4CC4)C3)C2)nc1 (stereo unspecified) | 37.4
O=C(C1CCOCC1)N1C[C@H]2CNC[C@H]2C1 | 52.6
Cc1nnc([C@H]2CC[C@@H]3[C@@H](CCN3Cc3c(C)noc3C)O2)o1 | -1.83
Fc1cnc(N2CCN3C[C@H](Oc4cncnc4)C[C@H]3C2)nc1 | -74.8
Cn1cc(CN2C[C@H]3CN(c4cncnc4)C(=O)[C@H]3C2)cn1 | -44.8
CCn1cncc1CN1CCN(CC2(c3ccc(C)cc3)CC2)CC1 | 70
CCc1nc(-c2ccc(NC(=O)N3CCC4(CC3)OCCO4)cc2)no1 | 30.5
CC(C)(C)n1ncc2c1NC(=O)CSC2c1ccc2c(c1)OCCO2 (stereo unspecified) | -24.5
Cc1cc(CN2CCc3nc(-c4ccncc4)nc(O)c3CC2)c(C)s1 | 91
c1ccc(CN2CCOCC3(CCN(C4CCOCC4)C3)C2)cc1 (stereo unspecified) | 82.2
CC(C)COC(=O)N1CCC2(CCNC2)C1 (stereo unspecified) | -93.7
Cc1cc2c(c(-c3c[nH]c(C)n3)c1)OC(CN)C2 (stereo unspecified) | 80.1
O=C(Cc1ccccc1Cl)N1CCN(CC(O)COCCO)CC1 (stereo unspecified) | 58
CC[C@H]1CN2CC[C@H]1C[C@@H]2CNCc1cccc(C#N)c1 | 34.8
CN(C)[C@@H]1CCN(C(=O)Cc2cccs2)[C@H]1Cc1cnn(C)c1 | -4.87
COC(=O)NCCC(=O)NC(C)Cc1ccccc1Br (stereo unspecified) | -138
CN1CCN2C(=O)N(C3CCCCC3)C[C@H]2C1 | -52.1
Fc1ccc(CN2CCO[C@H]3[C@H](Oc4ccccn4)CC[C@@H]32)cc1 | -29
CCNC(=O)CCC(=O)NC(C)Cc1ccccc1Br (stereo unspecified) | -67.5
O=C1Nc2ccccc2C12CCCN(Cc1ccncc1)C2 (stereo unspecified) | -78.5
Cc1cccc(CN2CCOCC3(CCN(C4CCOCC4)C3)C2)c1 (stereo unspecified) | 78.6

SMILES | INHIBITION [%]
CC(=O)N1CCCC2(CN(Cc3ccncc3)CCO2)C1 (stereo unspecified) | -47.6
CN1CCO[C@@H]2CN(C(=O)c3ccc4ncccc4c3)CC[C@@H]2C1 | -46.1
COc1cccc([C@@H]2CCN(Cc3ccc4ccccc4n3)C[C@H]2O)c1 | -17.2
CCOc1ccc(Cl)cc1C1CCCN1 (stereo unspecified) | 87.7
Cc1cccc(-c2ncc(CNC(C)Cc3ccncc3)cn2)c1 (stereo unspecified) | -115
CO[C@H]1CCN(S(=O)(=O)N(C)C)[C@@H]2CN(Cc3cccnc3)C[C@H]12 | -7.26
COc1cc(F)ccc1C(C(=O)O)N(C)CCN1CCOCC1 (stereo unspecified) | 80.7
COc1cc(N2CCN(CC3CC3)c3nc(C)ccc3C2)ncn1 | -65.6
c1ccc(CN2CCC3(CC2)CCN(Cc2cccnc2)C3)nc1 | 21
CC(C)NC1CC2(CCNCC2)c2cc(F)ccc21 (stereo unspecified) | 11.4
CCCN1C[C@@H]2CC[C@H]1CN(C(=O)Cc1c(C)[nH]c(CC)nc1=O)C2 | -19.6
COCCN1CCO[C@H]2[C@H](OCc3cccc(C)n3)CC[C@@H]21 | -74.3
CN1CCN(c2ncccn2)CC12CCC(=O)N(CC1CC1)CC2 (stereo unspecified) | -74.4
CCCN1C(=O)CC2(CCCNC2)C1=O (stereo unspecified) | -90.5
COc1ccc(CN2CCNC(=O)CC2)cc1SC(F)(F)F | 74.5
c1ccc(C[C@H]2CN(C3CCOCC3)CC[C@H]2OCC2CC2)cc1 | 74.9
O=C1N(c2ccsc2)CCC12CCCN(Cc1ccccn1)C2 (stereo unspecified) | -30.2
CN1CC=C(c2noc(CCC(=O)N3CCc4ccccc43)n2)CC1 | -88.8
Cc1cccc(OCC(=O)N2CCN(C3CCOC3=O)CC2)c1C (stereo unspecified) | -13.7
O=C1Nc2ccccc2CC12CCCN2Cc1cccnc1 (stereo unspecified) | -69.2
COc1ccc(F)c(CN2CCCC(O)(CNC3CCCCC3)C2=O)c1 (stereo unspecified) | 70.3
CC(C)c1cc(C(=O)N2CCCC3(CCNC3)C2)no1 (stereo unspecified) | -75.8
O=C(C1CNCCO1)N1CCCC(c2ccccc2)(c2ccccc2)C1 (stereo unspecified) | 79.5
Cc1cc(CN2CC[C@H]3OCC[C@@]3(C(=O)N3CCOCC3)C2)no1 | -53.6
COC(=O)NCCC(=O)NC(C)Cc1cccc(Br)c1 (stereo unspecified) | -15.7
c1cncc(CO[C@H]2CC[C@H]3[C@@H]2OCCN3C2CCOCC2)c1 | -57.8

SMILES | INHIBITION [%]
Cc1ccc2[nH]c([C@H]3CCN(CC4CCCCC4)C3)nc2c1 | 74.7
CCC1(CC)Cc2ccccc2-c2nc(CN(C)C)nc(O)c21 | 74.6
CSCCCN1CC[C@@]2(O)CCN(c3ncccn3)C[C@H]2C1 | 16.4
CCN1CCN(C)C(=O)C12CCN(C(=O)Cc1ccccn1)CC2 | -113
CCN1c2ccc(-c3cncn3CCCn3ccnc3C)cc2CC1C (stereo unspecified) | 86.6
O=S1(=O)N(c2ccccc2)C[C@@H](O)[C@]12CCNC2 | -3.43
CC[C@H]1CN2CC[C@H]1C[C@@H]2CNC(=O)Nc1cccc(C(F)(F)F)c1 | -88.1
CN(C)C(=O)[C@H]1CC[C@@H]2[C@@H](CCN2Cc2ccccn2)O1 | -43.5
COc1ccc(CNCc2ccnc(N3CCCC3)c2)c(OC)c1 | 73.6
COCCn1cncc1CN1CCC(C(C)=O)(c2ccccc2)CC1 | -20.6
COc1ncccc1CN1C[C@@H]2CN(c3ncccn3)C[C@@H]2C1 | 5.48
O=C(c1ccco1)N1CCO[C@@H]2CNCC[C@@H]2C1 | -138
COc1ccc(N2CCCC3(C2)CN(c2nncs2)CCO3)cc1 (stereo unspecified) | 88
COCC(O)CN(C)c1ccnc2cc(Br)ccc12 (stereo unspecified) | 94.4
c1cc(N2CCC(CN3CCOCC3)CC2)c2sccc2n1 | 92.3
c1cnc(N2CC3(CCN(Cc4ccncc4)C3)C2)nc1 | -104
Cc1ccccc1-n1cc(C2=CCN(CCn3cc[nH]c3=O)CC2)cn1 | -111
Cc1cnc(N2CCC[C@@H]3CN(CC(=O)N(C)C)C[C@@H]32)nc1 | -22.5
COc1ccc(CCN)cc1-c1ccc(S(C)(=O)=O)cc1 | 21.8
CCCC(=O)N1CCC2(CC1)OCCO2 | -40.8
CC[C@H](N)Cn1nc(-c2cccs2)oc1=O | -186
Cn1nc(C2CC2)c2c1NC(=O)CC2c1cc(CN2CCCC2)cs1 (stereo unspecified) | 81.9
CCNC(=O)NC(=O)CNC1(c2noc(C)n2)CCCCC1 | -46.9
COCCN1C[C@H]2[C@@H](C1)N(C(=O)COc1ccccc1)CC[C@H]2OC | -98.8
O=C(C1CCCCC1)N1C[C@H]2CNC[C@H]2C1 | 44.5
Cc1cc(CN2CC[C@@H]3O[C@@H](c4nnc(C)o4)C[C@H]3C2)no1 | -68.8

SMILES | INHIBITION [%]
NCC1(c2cccc(C(F)(F)F)c2)CCOCC1 | 69.9
CC(C)C(=O)N1C[C@H]2CCCN[C@H]2C1 | 28.1
NCC1[C@H]2CN(Cc3ccccc3F)C[C@@H]12 (stereo partly specified) | 68.2
c1ccc(CCN2CCCC2c2cccc(Nc3nccs3)n2)cc1 (stereo unspecified) | 77
Cc1nc(CC(=O)N2CCN(Cc3ccc(C#N)cc3)CC2)cs1 | -11.175
Cc1ccc(CC(=O)N2CCCN(Cc3nccn3C)CC2)cn1 | -72.4
Cc1ccc(C(=O)N2C[C@H]3CN(Cc4csc(C)n4)C[C@H]3C2)cn1 | -173
CNC(=O)CN1CCO[C@H]2CN(C(=O)c3ccncc3F)C[C@H]21 | -74.6
c1cnnc(N2CCCC2CNc2ncnc3ccccc23)c1 (stereo unspecified) | 81.1
CC(C)(C)n1cc(C(=O)NCCCn2ccnc2)c2cccnc21 | -3.93
c1ccc(CN2C[C@@H]3OCCN(CC4CCCO4)[C@@H]3C2)nc1 (stereo partly specified) | -0.326
Cc1nc(CO[C@@H]2CC[C@H]3[C@H]2OCCN3Cc2cccnc2)cs1 | -22.1
CC(C)N1CCC2(CCN(C(=O)c3cccnc3)CC2)C1 | 5.83
CCN1CCC(CNCc2cc(C)ccc2OC)C1 (stereo unspecified) | 82.7
CNC(=O)c1cn(C(C)(C)C)c2ncccc12 | -148
CCN1C[C@@H]2[C@@H](OC)CCN(S(=O)(=O)c3cccnc3)[C@@H]2C1 | -17.9
C[C@H]1CN2C[C@H](O)CC2CN1Cc1ccncc1 (stereo partly specified) | -85.4
OCCN1CCCC(c2cccc(-c3ccccc3F)n2)C1 (stereo unspecified) | 83.4
CC(C)C(CNCc1cccc2c1OCO2)N1CCOCC1 (stereo unspecified) | 76
CCOCC(O)CN1CCN(C(=O)Cc2cccc(C)c2)CC1 (stereo unspecified) | 59.6
Cc1cnc(N2C[C@H]3CCN(CC4CC4)C[C@H]3C2)nc1 | 65.5
FC(F)(F)c1ccccc1CCC1CCCN(Cc2cscn2)C1 (stereo unspecified) | 79.6
COc1ccc(C2SCC(=O)Nc3ccsc32)cc1OC (stereo unspecified) | -6.6
